# PubChem BioAssay (NCATS)
# Inconclusive results are not listed. A call without a number means that no potency is given here. Active and inactive are the calls of the source. The call rests on the fitted dose curve; in most records, active means well fitted inhibition curve with a large enough effect; inconclusive means small, poorly fitted or top-dose-only effect; inactive means no such curve, though single readings can be large or run the other way.
# Target: Retinaldehyde dehydrogenase 3 (Homo sapiens) (UniProt P47895)
# Assay: qHTS for Inhibitors of the Aldehyde Dehydrogenase Family (ALDH1A3) Primary screen (AID 2061315)
# Conditions: ALDH inhibition qHTS; series mostly up to 56 µM
# Potency means the concentration at half of the fitted maximal effect.
row,SMILES,Potency
1,CC(=O)c1ccc(N2CCN(S(=O)(=O)c3ccc4[nH]c(=O)[nH]c4c3)CC2)cc1,inactive
2,COc1ccc(CC(NC(C)=O)C(=O)O)cc1 (stereo not given),inactive
3,Cc1ccc(-c2ccc(=O)n(CC(=O)NCCCc3ccccc3)n2)cc1,inactive
4,COc1cc(C(N)=O)nc(-c2ccccn2)c1O,inactive
5,CC(C)c1ccc(NC(=O)C(c2ccccc2)N(C)C(=O)Cc2c[nH]c3ccccc23)cc1 (stereo not given),inactive
6,CSC(Cc1ccc(Cl)cc1)C(=O)Nc1ccc(Cl)cc1C(=O)O (stereo not given),inactive
7,CN(C)c1ccc(C(=O)OCC#CCSc2nnc(-c3cccc4ccccc34)o2)cc1,inactive
8,O=c1c2ccccc2nc2sc(Nc3ccc(Oc4ccccc4)cc3)nn12,inactive
9,O=c1c2ccc(-c3cn[nH]c3)cc2nc2sc(Nc3ccc4c(c3)CCC4)nn12,inactive
10,O=C(Cc1ccc(Cl)c(Cl)c1)Nc1ccc(S(=O)(=O)Nc2cccc(O)c2)cc1,inactive
11,CC(O)c1ccc(-c2ccc3ncnc(NCC4CCCO4)c3c2)o1 (stereo not given),inactive
12,Cc1cc(/C=C/C#N)cc(C)c1Nc1nc(Nc2ccc3n[nH]nc3c2)c2[nH]cnc2n1,inactive
13,COc1ccc(C2c3ccc(OCc4ccccc4)cc3Oc3ncn(CCN4CCOCC4)c(=N)c32)cc1OC (stereo not given),inactive
14,Cc1cc(C)nc(NC(=S)N2CCN(c3cccc4ccccc34)CC2)c1,inactive
15,c1nc(NCCc2cnc[nH]2)c2ccc(-c3ccc4c(c3)OCO4)cc2n1,inactive
16,O=C(NCc1ccc(Oc2ccccc2)cc1)c1nc(-c2cc(Br)c(O)c(Br)c2)no1,inactive
17,Cn1ncc2ccc(-c3ccc4ncnc(NCc5cccs5)c4c3)cc21,inactive
18,O=C(O)c1ccc(O)c2ncc(N3CCCN(CCc4ccncc4)CC3)cc12,inactive
19,CCOC(=O)c1ccc(-c2ccc3ncnc(N(C)Cc4ccc(C)o4)c3c2)o1,inactive
20,COc1ccnc(CS(=O)c2nc3cc(OC(F)F)ccc3[nH]2)c1OC (stereo not given),31.6 µM (active)

row,SMILES,Potency
1,COc1cccc(CNc2ccc(S(=O)(=O)Nc3cccc4ccccc34)cc2)c1O,inactive
2,CNc1cccc(S(=O)(=O)N2CCCN(S(=O)(=O)c3ccc4c(c3)OCCO4)CC2)c1,inactive
3,N#Cc1c(-c2ccc(C(F)(F)F)cc2)no[n+]1[O-],inactive
4,CC(C)c1ccc(-n2ncc3c(=O)n(CC(=O)Nc4cc(F)ccc4Cl)cnc32)cc1,inactive
5,Cc1cccc(N2CCN(C(=S)Nc3cc(C)ccn3)CC2)c1,inactive
6,O=C(NCc1nnc(C(=O)Nc2ccc(C(F)(F)F)cc2Cl)o1)c1ccccc1,inactive
7,COc1cccc(-c2nc(SC)nc3sc(C(=O)NC(C)(C)C)c(N)c23)c1,inactive
8,O=C(N1Cc2ccc(Nc3nn4c(=O)c5ccccc5nc4s3)cc2C1)C(F)(F)F,inactive
9,Cc1cc(NS(=O)(=O)c2cc3c(cc2N[C@@H](C)CO)NC(=O)CC3)ccc1F,inactive
10,Cc1cc(C)nc(NC(=S)N2CCN(c3cncs3)CC2)c1,inactive
11,FC(F)(F)c1ccccc1-c1nc(NCc2ccc(-c3ccc4c(c3)OCCO4)cc2)c2ccccc2n1,inactive
12,COc1cc(O)c(C(CC(=O)N2CC(C)CC(C)C2)c2ccc(C)cc2)c(OC)c1 (stereo not given),inactive
13,CC(C)(C)OC(=O)N[C@@H](Cc1ccc(O[S+](=O)([O-])c2cccc3cnccc23)cc1)C(=O)N1CCN(Cc2ccccc2)CC1,inactive
14,CC(=O)c1ccc(-c2ccc3ncnc(NCc4ccc(C)o4)c3c2)o1,inactive
15,C=C1C(=O)O[C@H]2C1[C@H](OC(=O)/C(=C/CO)COC(=O)/C(C)=C/CO)CC(=C)[C@@H]1CC(=O)[C@@H](C)[C@@H]12 (stereo not given in full),inactive
16,CC(C)(C)OC(=O)N1CCN(c2ccc(OCc3ccc(-c4ccc(C#N)cc4)o3)cc2)CC1,inactive
17,NC(=O)c1cccc(-c2cc(O)cc(OC(=O)NC3CCCCC3)c2)c1,inactive
18,CN(C)c1ccc2c(=O)n3nc(Nc4ccc5c(c4)CCC5)sc3nc2c1,inactive
19,COc1ccc(C2c3c(N)nc(Cc4ccccc4)nc3Oc3ccc4ccccc4c32)cc1OC (stereo not given),inactive
20,O=C(Cc1nnc(-c2ccncc2)s1)Nc1ccc(F)c(C(F)(F)F)c1,inactive
